Laboratory results: PubChem BioAssay AID2284058 (EPA ToxCast)
Active and inactive are the calls of the source. The calls were made as follows: active = hit-call score of the fitted dose curve at least 0.9, where 1 is the maximum; inactive = score below 0.9.

Each compound was assayed against CYP2C9, CYP2C9 (gene 1559) (UniProt P11712) (assay: ERF_FR_ADME_hCYP2C9: Eurofins (ERF) CYP450-related Enzyme Activity (ADME) Assay for CYP2C9).
Procedure: ERF_FR_ADME_hCYP2C9 is a biochemical, single-readout assay that uses extracted gene-proteins in a cell-free assay. Measurements were taken 0.66 hour after chemical dosing in a 96-well plate. See CYP2C9 inhibition (recombinant, MFC substrate).ERF_FR_ADME_hCYP2C9 is an assay component calculated from the ERF_FR_ADME_hCYP2C9 assay. It is designed to measure enzyme activity using a type of enzyme reporter as detected by fluorescence intensity of HFC with fluorimetry technology.Data from the assay component ERF_FR_ADME_hCYP2C9 was analyzed at the assay endpoint, ERF_FR_ADME_hCYP2C9, in the positive analysis fitting direction relative to acetonitrile as the negative control and baseline of activity. Using a type of enzyme reporter, loss-of-signal activity can be used to understand changes in enzymatic activity as they relate to gene CYP2C9. To generalize the intended target to other relatable targets, this assay endpoint is annotated to the cyp intended target family, where the subfamily is steroidogenesis-related.
Human cells are incubated for 15 minutes at 37C with Diclofenac as substrate and Sulfaphenazole as control inhibitor. Test Sample Requirements: Minimum for 1) Screen: 25 ul of 10 mM stock -OR- 1 mg (pre-weighed) for 10 uM final testing. 2) Dose Response: 60 ul of 10 mM stock -OR- 1 mg (pre-weighed). […]

Sequence of CYP2C9, CYP2C9 (gene 1559) (P11712 whole entry, looked up): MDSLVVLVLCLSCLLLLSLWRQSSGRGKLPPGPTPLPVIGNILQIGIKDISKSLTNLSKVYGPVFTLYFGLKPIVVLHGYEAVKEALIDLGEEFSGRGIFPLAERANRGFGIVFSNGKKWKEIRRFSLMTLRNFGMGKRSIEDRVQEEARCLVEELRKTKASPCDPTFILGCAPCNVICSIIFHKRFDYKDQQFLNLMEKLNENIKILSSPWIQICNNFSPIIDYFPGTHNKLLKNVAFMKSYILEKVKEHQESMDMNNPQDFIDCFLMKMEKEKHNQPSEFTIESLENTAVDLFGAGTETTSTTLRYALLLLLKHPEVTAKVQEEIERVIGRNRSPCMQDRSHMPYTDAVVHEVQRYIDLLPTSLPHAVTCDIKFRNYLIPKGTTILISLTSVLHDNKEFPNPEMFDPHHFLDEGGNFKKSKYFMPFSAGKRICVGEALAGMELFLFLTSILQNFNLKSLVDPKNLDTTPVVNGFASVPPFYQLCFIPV

Structure (SMILES) | AC50
O=C(/C=C/c1ccc(O)cc1)CC(=O)/C=C/c1ccc(O)cc1 | 0.502 µM (active)
